target: Mitogen-activated protein kinase 7 (Homo sapiens) (UniProt Q13164); assay: ERK5 transactivation activators in reporter cells, primary screen, cell-based, HTS (AID 1508626); settings: HeLa Gal4-ERK5 transactivation, 18 h, at 5 µM, hits give high values;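 note: luciferase driven by Gal4-ERK5 fusion binding five Gal4 sites before minimal TATA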
Sequence (Q13164 whole entry, looked up, the tested form may be a part): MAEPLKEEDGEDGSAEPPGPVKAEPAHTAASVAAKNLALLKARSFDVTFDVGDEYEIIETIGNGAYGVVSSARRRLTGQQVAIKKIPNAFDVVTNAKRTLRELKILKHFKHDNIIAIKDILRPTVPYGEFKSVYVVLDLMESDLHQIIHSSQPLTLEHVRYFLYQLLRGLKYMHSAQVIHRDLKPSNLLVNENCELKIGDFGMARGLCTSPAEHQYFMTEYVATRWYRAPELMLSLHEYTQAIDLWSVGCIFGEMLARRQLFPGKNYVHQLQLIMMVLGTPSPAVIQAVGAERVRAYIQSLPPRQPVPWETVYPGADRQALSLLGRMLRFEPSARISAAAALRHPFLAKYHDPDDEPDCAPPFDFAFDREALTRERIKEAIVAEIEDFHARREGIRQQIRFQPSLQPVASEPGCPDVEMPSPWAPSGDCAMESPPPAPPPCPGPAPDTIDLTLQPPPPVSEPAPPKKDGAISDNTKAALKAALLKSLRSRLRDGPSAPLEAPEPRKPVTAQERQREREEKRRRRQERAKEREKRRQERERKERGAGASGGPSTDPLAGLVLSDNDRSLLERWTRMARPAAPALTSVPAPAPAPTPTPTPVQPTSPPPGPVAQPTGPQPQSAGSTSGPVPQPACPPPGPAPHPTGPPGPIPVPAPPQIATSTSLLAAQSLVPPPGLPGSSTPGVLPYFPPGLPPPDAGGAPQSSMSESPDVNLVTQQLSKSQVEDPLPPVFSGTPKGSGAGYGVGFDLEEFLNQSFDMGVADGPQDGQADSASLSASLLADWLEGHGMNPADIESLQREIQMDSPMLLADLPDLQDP

Luciferase signal, inactive:
COCCCOc1ccnc(CS(=O)c2nc3ccccc3[nH]2)c1C (stereo not given) 200 AU, N=c1nc(N2CCCCC2)cc(N)n1O 44 AU, CC(C)NCC(O)COc1cccc2[nH]ccc12 (stereo not given) 84 AU, CCn1cc(C(=O)O)c(=O)c2ccc(C)nc21 44 AU, CN(C)C(=O)C(CCN1CCC(O)(c2ccc(Cl)cc2)CC1)(c1ccccc1)c1ccccc1 40 AU, Cc1cc(NS(=O)(=O)c2ccc(N)cc2)no1 64 AU, CCCC(CCC)C(=O)O 132 AU, O=C1CN(/N=C/c2ccc([N+](=O)[O-])o2)C(=O)N1 40 AU, COc1cc(Cc2cnc(N)nc2N)cc(OC)c1OC 48 AU, COC(=O)C1=C(C)NC(C)=C(C(=O)OCCN(C)Cc2ccccc2)C1c1cccc([N+](=O)[O-])c1 (stereo not given) 48 AU, O=C(CCCN1CCC(O)(c2ccc(Cl)cc2)CC1)c1ccc(F)cc1 40 AU, CC(C)(C)NCC(O)c1ccc(O)c(CO)c1 (stereo not given) 32 AU, COc1ccc2cc([C@H](C)C(=O)O)ccc2c1 36 AU, COc1c2occc2cc2ccc(=O)oc12 24 AU, NC(=O)c1cccnc1 32 AU, CN/C(=C\[N+](=O)[O-])NCCSCc1ccc(CN(C)C)o1 28 AU, CNCCCN1c2ccccc2CCc2ccccc21 80 AU, CN1C(=O)CC[C@H]1c1cccnc1 64 AU, CCCC(=O)Nc1ccc(OCC(O)CNC(C)C)c(C(C)=O)c1 (stereo not given) 60 AU, O=C(O)CCc1nc(-c2ccccc2)c(-c2ccccc2)o1 44 AU, CC(C)OC(=O)C(C)(C)Oc1ccc(C(=O)c2ccc(Cl)cc2)cc1 56 AU, CC(C(=O)O)c1cccc(C(=O)c2ccccc2)c1 (stereo not given) 60 AU, CN1CCN(C2=Nc3cc(Cl)ccc3Nc3ccccc32)CC1 24 AU, Oc1ccc(O)cc1 40 AU, COC(=O)C1=C(C)NC(C)=C(C(=O)OC)C1c1ccccc1[N+](=O)[O-] 52 AU
